# Compound activity deposited in PubChem by National Center for Advancing Translational Sciences (NCATS).
# The list is not random: actives were taken first. Their share in the collection is about 2.8%.
# KDM5B inhibitor = Primary screen for KDM5B Histone Demethylases FDH-coupled qHTS; Potency, µM (highest dose often 57.7 µM), hits mostly inhibitors; KDM5B demethylase, FDH-coupled NADH fluorescence (FDH is formaldehyde dehydrogenase); actives 2.6% (n = 220,000); Lysine-specific demethylase 5B (Homo sapiens), Q9UGL1; active = well fitted inhibition curve with a large enough effect; inconclusive = small, poorly fitted or top-dose-only effect; inactive = no such curve, though single readings can be large or run the other way; note: potency is the fitted concentration of half-maximal effect; 0% is about no effect; nearly all actives have a fitted effect of over 70% in size
#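 KDM5BΔAP (200 nM final) in 50 mM HEPES pH 7.5, 0.01% Tween-20 was preincubated 10 min at RT with compound over a concentration range. Substrate mix (H3K4me3 12.5 µM, α-KG 25 µM, Fe²⁺, ascorbate, NAD⁺, FDH) was added, and NADH fluorescence change over 30 min gave dose-response curves.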
# IP6K1 inh = Primary qHTS assay for small molecule inhibitors of Inositol hexaphosphate kinase 1 (IP6K1) | Inositol hexakisphosphate kinase 1 (Homo sapiens), Q92551 | IP6K1 kinase, ADP-Glo luminescence, 2 h; hits give low values | activity change, % (series mostly up to about 58 µM) | actives 0.81% (n = 140,000); in the data active = activity change below about -25%; note: % is set by controls: 0 for no effect and ±100 for the full control effect
#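 ADP-Glo luminescence measures ADP made by human IP6K1 during a 2 h RT reaction with ATP/IP6 (mix at 1.3 mM/130 uM); top library doses 57.5 and 19.1 uM final.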
# * hit, by the source's call; i = inactive; ? = inconclusive; · = not tested or not shown.
SMILES,KDM5B inhibitor,IP6K1 inh
N#Cc1cccc(CN2CCC[C@H]2c2nc(-c3ccc(OC4CCCCC4)nc3)no2)c1,i,-2
COc1ccc(OCC2(C)COc3ccc(C(=O)N(C)C)cc3N2)cc1 (stereo not drawn),i,-7
Cc1cc2ncc(C(=O)NCc3ccccc3)cn2n1,·,2
O=C(N[C@H](C1CCNCC1)C1CC(O)C1)c1cccc(=O)[nH]1 (stereo partly drawn),22µM*,6
CN(C)C[C@@H]1CN(c2ccccn2)C[C@H]1NC(=O)CC1=CCCCC1,32µM*,-3
Cc1cc(-c2ccc(C)c(S(=O)(=O)N(Cc3cccs3)C(C)C)c2)on1,?,6
Cc1ccc2c(C(=O)N3CCN(c4ccccc4)CC3)cc(NC(=O)C(C)C)cc2n1,?,27
Cc1nc2ccc(Cl)cc2cc1C(=O)OCC(=O)NCC1CCCO1 (stereo not drawn),i,·
Cc1cn2nc(C(=O)Nc3ccc(OC(F)(F)F)cc3)cc2c(N2CCSCC2)n1,25µM*,-9
CC(=O)Nc1cccc(-c2nccc3c(=O)cc(N4CCOCC4)oc23)c1,35µM*,5
COc1ccc(CC(=O)N2CCc3c(nc4cc(-c5ccccc5Cl)[nH]n4c3=O)C2)cc1,?,12
Cc1nn(CC(=O)Nc2nc3ccc(F)cc3s2)c(=O)c2ccccc12,i,·
Cc1cc(=O)oc2cc(OCC(=O)NC3CCCc4c3[nH]c3ccccc43)ccc12 (stereo not drawn),16µM*,4
Cc1ccc(N2C(=O)c3ccccc3NC2c2cnc3ccccc3n2)cc1 (stereo not drawn),i,·
Cc1ccc(NC(=O)c2cnc(SCC(=O)N3CCCc4ccccc43)n(C)c2=O)cc1C,i,-11
CCc1noc(-c2cccn3c(CNC(=O)Cc4cccc(OC)c4)nnc23)n1,?,-1
CC(=O)O[C@@H]1C=C2[C@H](CC[C@@]3(C)[C@@]2(O)CC[C@H]2Cc4c([nH]c5ccccc45)[C@@]23C)O[C@@H]1C(C)(C)O,·,0
O=C(Cn1nc2c(cc1=O)CCCCC2)Nc1cccnc1,i,4
COC(=O)c1cccc(NC(=O)NCc2cccn2Cc2ccccc2)c1,i,·
Cc1ccc(C(=O)N2CCCC(c3nc(C(C)C)no3)CCNC(=O)CC2)s1 (stereo not drawn),i,4
COc1ccc(-c2nc(C3CC(=O)N(c4ccc(F)cc4)C3)no2)c(OC)c1 (stereo not drawn),?,2
CN(C)C(=O)c1ccc(-c2ccc(N3CCCCCC3)nc2)cc1,28µM*,1
CC(C)n1ncc2c(C(=O)Nc3ccccc3)c3c(nc21)CCC3,i,·
CC(C)C(NC(=O)Cc1ccc2ccccc2c1)C(=O)O (stereo not drawn),i,·
CCOC1CCOC2(CCN(C(=O)Cc3ccccc3)CC2)C1 (stereo not drawn),·,-3
SMILES,KDM5B inhibitor,IP6K1 inh
c1ccc(-c2noc(-c3ccn4c(CN5CCN(c6ccccn6)CC5)nnc4c3)n2)cc1,?,-2
NC(=O)C1CCN(c2cc(-c3noc([C@@H]4CCCN4Cc4ccc(F)c(F)c4)n3)ccn2)CC1,25µM*,16
CCC(C)C(NC(=O)c1ccc(C(F)(F)F)cc1)C(=O)O (stereo not drawn),i,·
Fc1ccccc1NC(=S)NCCC(c1ccccc1)c1ccccc1,i,·
O=C(Cc1c[nH]c2ncc(-c3ccccc3)cc12)NC1CCOCC1,28µM*,-21
Cc1ccc(NC(=O)Cn2ccn3nc(-c4ccc(F)cc4)c(CO)c3c2=O)c(C)c1,?,-5
COc1ccc(-c2nc(C)nc3c2CN(C(=O)Nc2ccccc2)CC3)cc1,·,-5
COc1ccc(Cc2nc3nccc(-c4cccc(OC)c4)n3n2)cc1,20µM*,-4
O=C(c1cc2c(s1)CCCC2)N1CCc2c(nc3cc(-c4ccccc4)[nH]n3c2=O)C1,i,30
COc1ccc(N2CC(c3noc(-c4ccc(OC)cc4OC)n3)CC2=O)cc1 (stereo not drawn),i,-7
Cc1ccc(-n2nc(-c3c(C)nc4scc(CC(=O)N5CCOCC5)n4c3=O)cc2C)cc1,?,9
CC(C)CNC(=O)CN1CCN(c2cccc(F)c2C#N)CC1,i,·
CC1(CCCCc2ccccc2)COc2ccc(C(=O)NCCN3CCOCC3)cc2N1 (stereo not drawn),35µM*,-8
O=C(NCc1ccc(OC(F)(F)F)cc1)N1CCc2nc3cc[nH]n3c(=O)c2C1,?,0
Cc1nc(CN2C[C@H](C(=O)Nc3ccccc3)C[C@@H]2c2ccc(F)cc2)cs1,35µM*,-4
CC(=O)Oc1ccc2c(=O)c(Oc3cc(C)cc(C)c3)coc2c1,i,·
COc1ccc(-c2nc3c(c(=O)[nH]2)CCN(C(=O)c2cc(Cl)ccc2OC)C3)cc1,?,20
Clc1ccc(Nc2nc(NC3CCCC3)nc3c2cnn3-c2ccccc2)cc1,i,·
O=c1c2nc(-c3ccoc3)ccc2ncn1-c1ccc(F)cc1F,?,-5
COc1ccc(-c2nc(-c3c(C)noc3C)cc3cc(C(C)C)oc23)cn1,28µM*,-17
Cc1ccc(OCCCCn2c(CCNC(=O)C(C)(C)C)nc3ccccc32)cc1,i,-1
COc1ccc(CN2C(=O)CO[C@H]3CN(c4nccc(C)n4)C[C@H]32)cc1,35µM*,0
Nc1nc2c(c(=O)[nH]1)CCN(C(=O)Cc1c[nH]c3ccccc13)C2,?,-8
CN(CC(=O)N1CCc2nc3cc(-c4ccccc4)[nH]n3c(=O)c2C1)S(=O)(=O)c1cnc[nH]1,28µM*,10
COc1ccc(C(=O)Nc2cc(-c3ccncc3)nn2C)cc1,·,-12
SMILES,KDM5B inhibitor,IP6K1 inh
CN(C)c1ccc(C(=O)NC2CCCN(c3cc(-c4ccc(F)cc4)[nH]n3)C2)cc1 (stereo not drawn),?,3
CC(C)N1C(=O)C(CC(=O)NCCCN2CCc3ccccc3C2)=C2CCCCC21 (stereo not drawn),i,8
O=C(Cc1ccc(Br)cc1)NCc1nnc2ccc(-c3ccc(F)cc3)nn12,?,4
Cc1cccc(CN2CCNc3cnc(OCc4cccnc4)cc3C2)c1,18µM*,2
Oc1ccccc1CN1CCNc2cnc(Oc3ccccc3)cc2C1,?,-12
Cc1ccc(C)c(N2CCN(C(=O)c3noc(-c4ccc[nH]c4=O)n3)CC2)c1,28µM*,-3
COc1cc2c(cc1OC)C(C[C@H]1CN(C(=O)c3ccc4c(c3)OCO4)CC[C@H]1CC(=O)O)=NCC2,32µM*,8
CC(C)NC(=O)N1CCN(C(=O)NC(C)C)[C@@H](C(=O)N[C@@H](CC2CCCCC2)C(N)=O)C1,i,5
CC(C)CN1CCC[C@H]1c1nc(-c2ccnc(N3CCOCC3)c2)no1,32µM*,0
Cc1noc(C)c1-c1cc2cc(CN(C)C)oc2c(-c2ccc([S+](C)(=O)[O-])cc2)n1,40µM*,1
CNC(=O)c1ccc2c(c1)C1(CCN(CC3CC3)C1)CN2Cc1ccccc1 (stereo not drawn),35µM*,-3
O=C(NCc1cccc(C(F)(F)F)c1)c1n[nH]c2c1CCCC2,i,·
COc1ccc(CN2CCN(CCC=C(C)C)CC2CCO)cc1C (stereo not drawn),i,-5
CCN1C(=O)COC[C@@H]1[C@H](O)c1ccc(NC(=O)c2cc(C)nn2C)cc1,i,14
Cc1nn2c(c1-c1ccccc1-c1ccccc1)N(Cc1ccccc1)CCC2,32µM*,-2
COc1ccc(-c2cc3c(nc2OC)nc(CC2CC2)n3C)cc1OC,i,9
CC(C)c1nc2c(c(-c3ccc(Cl)cc3)n1)CCN(CC1CCCCC1)CC2,35µM*,-4
Cn1cnnc1SCC(=O)Nc1ccc(F)cc1,i,·
